High-throughput results as filed in PubChem.
EWS-Fli inh – EWS/Fli-driven NR0B1 reporter inhibitors, primary screen, A673 cells, NR0B1 luciferase, luminescence, MLPCN library; viability-normalised; inhibition, % at 12.6 µM; 350,000 compounds, 0.67% hits;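 active = mean inhibition of at least 50% after viability correction, with every replicate also passing that limit; inconclusive = mean reaches 50% but only one of two replicates passes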;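 also: firefly luciferase signal divided by Alamar Blue viability fluorescence both relative to DMSO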
LMP1 NFkB inh – EBV LMP1-driven NF-kappaB luciferase reporter inhibitors, primary screen, cell-based, luminescence, single point; LMP1-induced NF-kappaB luciferase reporter cells; inhibition, % at 12.5 µM; 350,000 compounds, 0.69% hits; AID 504558, 2011; in the data active = inhibition above about 41%; inconclusive = no clear call, values can overlap the other calls;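 also: 0% = neutral control wells and 100% = reference inhibitor control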
TRPM1 prom inh – inhibitors of MITF-dependent TRPM1 promoter reporter, primary screen, cell-based, SK-MEL-5, single point, luciferase | SK-MEL-5 TRPM1 promoter luciferase, 24 h | inhibition, % at 12.5 µM | 330,000 compounds, 0.83% hits | AID 488899, 2010;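 active = mean inhibition across replicates of 60% or more, whatever share of single replicates reaches that level; inconclusive = some that reach 60%, reason not given; inactive = mean inhibition across replicates below 60%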
LGR2 inh – inhibitors of bursicon-induced LGR2 CRE-luciferase signal, primary screen, cell-based, HEK293, CRE-luciferase reporter, bursicon stimulation | bursicon-stimulated, 4 h | inhibition, % at 9.99 µM | Drosophila bursicon receptor LGR2 (rickets) | 380,000 compounds, 0.35% hits;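 active = drop in luminescence signal, shown as inhibition above about 50% in the replicate tests, limit read from the data, passing the limit was not always enough; inconclusive = probably only some replicates passing the limit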;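 also: agonist challenge used bursicon conditioned medium at about half maximal strength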
Shn3 inh set2 – reduction of Shn3 3'UTR firefly luciferase signal, primary screen, Schnurri-3 inhibitor project, cell-based, Clone20 osteoblasts, set 2 | Clone20 osteoblast Shn3 3'UTR firefly luciferase, 24 h | AID 588674, 2011 | inhibition, % at 12.5 µM | 360,000 compounds, 0.52% hits;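 active = mean inhibition of at least 75% with every replicate also reaching 75%; inconclusive = mean inhibition at least 75% but some replicate below; inactive = mean inhibition below 75%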;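 also: 0% = median of neutral control wells and 100% = pilot-screen positive control compound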
PAX8 reporter – inhibitors of PAX8-driven TPO luciferase reporter, primary screen, RMG-I cells, single concentration; SteadyGlo, 24 h; inhibition, % at 12.6 µM; 360,000 compounds, 1.2% hits; AID 652154, 2013;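 active = mean replicate inhibition at least 60% with every replicate also reaching 60%; inconclusive = only one of the two criteria is met; inactive = mean below 60% and not all replicates reaching 60%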;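 also: luciferase light reporting Pax8 driven TPO promoter activity; plate controls were median of neutral control wells for no effect and mitoxantrone controls for full effect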
* marks the source's active call; other numbers are inactive results; u = inconclusive; x = no result shown; ! = not active in a repeat. Shown are actives, neighbours in structure and some others; about 2.2% of the full set was active somewhere.

SMILES	EWS-Fli inh	LMP1 NFkB inh	TRPM1 prom inh	LGR2 inh	Shn3 inh set2	PAX8 reporter
C=CCN=C1NN=C(c2ccc3c(c2)OCCO3)CS1	58*	47*	69*	u	-10	-31
Cc1ccc(C2=NN=C(NC(=O)CSc3nc(C)cc(C)n3)SC2)cc1	u	x	x	36	x	76*
CCC(=O)N[C@H]1CC[C@@H](CC(=O)NCC2CCCCC2)O[C@H]1CO	-5	x	x	11	x	0
CN(C)c1ccc(C=Nc2ccccc2C(N)=O)cc1	x	27	6	x	1	x
CN(C)c1ccc(C(=O)/C=C/c2ccco2)cc1	x	-28	-44	16	-131	-26
CCCCCCCCCCCCCCCC[N+](C)(C)CC	53*	2	39	36	93*	107*
Cc1ccccc1C(=O)N1CCN(c2ccc(NC(=O)CSc3ccc(Cl)cc3)cc2)CC1	x	58*	50	x	83	x
COc1cc2c(cc1OC)C(c1cc(Br)ccc1F)N(C(=O)CCl)CC2 (stereo unspecified)	58*	-10	98*	-18	98*	-18
Cc1ccccc1CS(=O)(=O)c1nnc([C@H](Cc2ccccc2)NC(=O)OC(C)(C)C)o1	40	7	83*	22	95*	x
CCN(CC)c1ccc(/C=N/NC(=O)c2ccc3nc[nH]c3c2)c(O)c1	x	53*	58	x	92*	x
Cc1cc(C[n+]2cc(Cl)ccc2N)c2ncccc2c1	14	7	-6	1	64	-9
COc1ccc(S(=O)(=O)N2CC[C@@H]3[C@@H](CO)Nc4ccc(-c5cccc(C#N)c5)cc4[C@@H]32)cc1	54*	x	x	-11	x	33
C[C@@H]1CN([C@@H](C)CO)C(=O)c2ccccc2-c2ccccc2CO[C@@H]1CN(C)Cc1ccccc1C(F)(F)F	19	x	x	11	x	45
COc1cccc(NC(=O)N(C)C[C@@H]2Oc3ncc(C#Cc4ccncc4)cc3C(=O)N([C@@H](C)CO)C[C@@H]2C)c1	-3	x	x	-1	x	11
CCN(CC)Cc1c(O)ccc2c1O/C(=C\C=C\c1ccccc1)C2=O	77*	-83	81*	6	95*	-19
C/C(=N\NC(=O)c1ccc(Cl)cc1)c1cccs1	20	18	-40	8	-21	-73
CN(C)C(=O)C[C@@H]1CC[C@@H](NC(=O)C2CC2)[C@@H](CO)O1	-5	x	x	-6	x	x
CN1C=C/C(=C\c2cc[n+](C)c3ccccc23)c2ccccc21	74*	35	77*	28	69	97*
COC(=O)C1=C(C)N(Cc2ccc(C(F)(F)F)cc2)C(=NCc2ccccc2)NC1c1cccc(F)c1 (stereo unspecified)	26	x	x	58*	x	101*
C[C@H](CO)N1C[C@H](C)[C@H](CN(C)S(C)(=O)=O)Oc2c(NS(=O)(=O)c3ccc(F)cc3)cccc2C1=O	-5	x	x	-11	x	x
COc1ccc(-c2cnc3c(c2)C(=O)N([C@@H](C)CO)C[C@H](C)[C@@H](CN(C)Cc2cccnc2)O3)cc1	-6	x	x	-13	x	x
CCC(=O)N1C[C@H](C)[C@@H](OC)CN(C)C(=O)c2cc(NC(=O)COC)ccc2OC[C@@H]1C	-5	x	x	-11	x	-3
O=C(C[C@@H]1CC[C@H](NC(=O)C2CCOCC2)[C@H](CO)O1)Nc1ccc(-c2ccccc2)cc1	2	x	x	13	x	-3
Cc1cccc(NCc2ccc(O)c3ncccc23)c1C	47	-5	36	-8	82	99*
Cc1ccc(Nc2nc(N)c3ccccc3n2)cc1Cl	24	-40	2	72*	5	-23
SMILES	EWS-Fli inh	LMP1 NFkB inh	TRPM1 prom inh	LGR2 inh	Shn3 inh set2	PAX8 reporter
CCOc1ccccc1C1CC(=O)Nc2cc(C)c(C)cc21 (stereo unspecified)	u	-12	15	-1	21	47
CC(=O)Nc1ccc(NC(=O)c2cccc3c2-c2ccccc2C3=O)cc1	-19	-3	11	4	7	10
Clc1ccc2c(NCCNC3CCCCC3)ccnc2c1	27	2	95*	4	45	35
COc1ccc(CC(=O)Nc2ccc(-c3nnc(-c4ccccc4)o3)cc2)cc1OC	-48	-10	-20	2	5	x
O=C(Nc1cccc(F)c1)C1CCN(C(=O)N2CCOc3ccccc32)CC1	2	84*	-7	-5	-21	-13
COC(=O)C[C@H]1C[C@H]2c3cc(N(C)C)ccc3O[C@H]2[C@@H](CO)O1	-13	x	x	-13	x	-2
O=Nc1c(-c2c(O)[nH]c3cc(Br)ccc23)[nH]c2ccccc12	-46	-59	-5	95*	-50	26
Cc1ccc(S(=O)(=O)N(C)C[C@H]2Oc3c(NS(=O)(=O)c4cccs4)cccc3C(=O)N([C@H](C)CO)C[C@H]2C)cc1	3	x	x	-1	x	-52
CCOC(=O)Cc1csc(N/N=C/c2ccccc2)n1	19	-6	-9	-30	-20	-33
COc1ccc(NC(=O)COC(=O)Cc2c[nH]c3ccccc23)cc1OC	6	70*	8	3	-4	13
CNC[C@@H]1Oc2ccc(NS(=O)(=O)c3cn(C)cn3)cc2CC(=O)N([C@@H](C)CO)C[C@H]1C	8	x	x	28	x	-6
COc1ccc(CN(C)C[C@@H]2Oc3ccc(NS(=O)(=O)c4ccc(C)cc4)cc3CC(=O)N([C@H](C)CO)C[C@H]2C)cc1	-5	x	x	-14	x	-9
N/C(=N\OC(=O)c1ccc(=O)n(Cc2ccccc2)c1)c1ccccn1	8	-4	-8	-3	-23	-21
COc1ccc(COc2cc(-c3cccc(OC)c3)nc3ccc(NC(=O)c4ccc(C)cc4)cc23)cc1	50	-3	29	0	21	80*
